# In PubChem BioAssay:
# Results filed as inconclusive are left out. The source made the active and inactive calls.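 Rule for the calls, unless noted: active = normalized viability below 100% at a tested concentration; inactive = the rest.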
# Assays:
# [1] = growth inhibition of DIPG glioma cells, dose response, cell-based, SU-DIPG-XVII, MIPE5.0, CellTiter-Glo, qHTS (AID 1347060; cut-off not given, nearly all actives have AC50 up to about 26 µM;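 note: cells exposed to compound for 48 hours before viability readout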); details: SU-DIPG-XVII viability, CellTiter-Glo ATP luminescence
# [2] = growth inhibition of DIPG glioma cells, dose response, cell-based, JHH-DIPG-1, MIPE4.0, CellTiter-Glo, qHTS (AID 1347062; cut-off not given, nearly all actives have AC50 up to about 27 µM;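 note: cells exposed to compound for two days before readout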); details: JHH-DIPG-1 viability, CellTiter-Glo ATP luminescence
# [3] = growth inhibition of DIPG glioma cells, dose response, cell-based, SU-DIPG-XIII, MIPE5.0, CellTiter-Glo, qHTS (AID 1347064; cut-off not given, nearly all actives have AC50 up to about 23 µM;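 note: cells exposed to compound for 48 hours before the viability read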); details: SU-DIPG-XIII viability, CellTiter-Glo ATP luminescence
# [4] = viability loss in pontine glioma line – cell-based, SU-DIPG-XXV, MIPE5.0, CellTiter-Glo, qHTS, dose response (AID 1347065; cut-off not given, nearly all actives have AC50 up to about 26 µM;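 note: cells exposed to compound for 48 hours before ATP readout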); details: CellTiter-Glo ATP luminescence
# [5] = JHH-DIPG-1 glioma cell viability, MIPE5.0 library, CellTiter-Glo luminescence, qHTS (AID 1347067; cut-off not given, nearly all actives have AC50 up to about 26 µM;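 note: cells exposed to compound for 48 hours before readout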); details: JHH-DIPG-1 glioma viability, CellTiter-Glo ATP luminescence
# [6] = SU-DIPG-XXV glioma cell viability, MIPE5.0 library, qHTS (AID 1347068; cut-off not given, nearly all actives have IC50 up to about 30 µM;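 note: cells exposed to compound for 48 hours before viability readout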)
# [7] = modifiers of HSF1 nuclear foci, imaging, Selleck Cancer Library (AID 1347162; in the data active = plate-normalised HSF1 focus index below about 0.46); details: human cells, at 10 µM; SSMD: measured here: HSF1 foci SSMD mean; cell count: measured here: cell number; plate-normalised HSF1 focus index: stronger effect = lower value
# [8] = ovarian cancer cell viability with rucaparib, profiling panel, oncology-focused library, rucaparib conditional (AID 1508598); details: patient-derived ovarian cancer cells, CellTiter-Glo viability, 144 h, stronger effect = lower value
smiles,measurement,setting,value
Cc1ccc(C(=O)N(CCCN)[C@@H](c2nc3cc(Cl)ccc3c(=O)n2Cc2ccccc2)C(C)C)cc1,AC50,[1],16.6 nM (active)
same,AC50,[2],13200 nM (active)
same,AC50,[3],5900 nM (active)
same,AC50,[4],9.34 nM (active)
same,AC50,[5],9340 nM (active)
same,IC50,[6],16.6 nM (active)
same,SSMD,[7],-9.79
same,cell count,[7],3920
same,plate-normalised HSF1 focus index,[7],0.497 (inactive)
same,viability,"[8]; at 0.000305 µM, OCI-C5x cells, with rucaparib 10 µM, 100% = cells with rucaparib alone",104% (inactive)
same,viability,"[8]; at 0.000305 µM, OCI-C5x cells, without rucaparib",109% (inactive)
same,viability,"[8]; at 0.000305 µM, OCI-P5x cells, with rucaparib 20 µM, 100% = cells with rucaparib alone",95.5% (active)
same,viability,"[8]; at 0.000305 µM, OCI-P5x cells, without rucaparib",101% (inactive)
same,viability,"[8]; at 0.00122 µM, OCI-C5x cells, with rucaparib 10 µM, 100% = cells with rucaparib alone",90.5% (active)
same,viability,"[8]; at 0.00122 µM, OCI-C5x cells, without rucaparib",116% (inactive)
same,viability,"[8]; at 0.00122 µM, OCI-P5x cells, with rucaparib 20 µM, 100% = cells with rucaparib alone",78.5% (active)
same,viability,"[8]; at 0.00122 µM, OCI-P5x cells, without rucaparib",81.4% (active)
same,viability,"[8]; at 0.00488 µM, OCI-C5x cells, with rucaparib 10 µM, 100% = cells with rucaparib alone",44.7% (active)
same,viability,"[8]; at 0.00488 µM, OCI-C5x cells, without rucaparib",76.6% (active)
same,viability,"[8]; at 0.00488 µM, OCI-P5x cells, with rucaparib 20 µM, 100% = cells with rucaparib alone",68.7% (active)
same,viability,"[8]; at 0.00488 µM, OCI-P5x cells, without rucaparib",66.4% (active)
same,viability,"[8]; at 0.0195 µM, OCI-C5x cells, with rucaparib 10 µM, 100% = cells with rucaparib alone",43.1% (active)
same,viability,"[8]; at 0.0195 µM, OCI-C5x cells, without rucaparib",55.9% (active)
same,viability,"[8]; at 0.0195 µM, OCI-P5x cells, with rucaparib 20 µM, 100% = cells with rucaparib alone",51.4% (active)
same,viability,"[8]; at 0.0195 µM, OCI-P5x cells, without rucaparib",21.1% (active)
same,viability,"[8]; at 0.0781 µM, OCI-C5x cells, with rucaparib 10 µM, 100% = cells with rucaparib alone",47.4% (active)
same,viability,"[8]; at 0.0781 µM, OCI-C5x cells, without rucaparib",65.7% (active)
same,viability,"[8]; at 0.0781 µM, OCI-P5x cells, with rucaparib 20 µM, 100% = cells with rucaparib alone",55.4% (active)
same,viability,"[8]; at 0.0781 µM, OCI-P5x cells, without rucaparib",24.5% (active)
same,viability,"[8]; at 0.313 µM, OCI-C5x cells, with rucaparib 10 µM, 100% = cells with rucaparib alone",56.5% (active)
same,viability,"[8]; at 0.313 µM, OCI-C5x cells, without rucaparib",65.1% (active)
same,viability,"[8]; at 0.313 µM, OCI-P5x cells, with rucaparib 20 µM, 100% = cells with rucaparib alone",54.8% (active)
same,viability,"[8]; at 0.313 µM, OCI-P5x cells, without rucaparib",22.4% (active)
same,viability,"[8]; at 1.25 µM, OCI-C5x cells, with rucaparib 10 µM, 100% = cells with rucaparib alone",50.7% (active)
same,viability,"[8]; at 1.25 µM, OCI-C5x cells, without rucaparib",61.5% (active)
same,viability,"[8]; at 1.25 µM, OCI-P5x cells, with rucaparib 20 µM, 100% = cells with rucaparib alone",56.9% (active)
same,viability,"[8]; at 1.25 µM, OCI-P5x cells, without rucaparib",24.3% (active)
same,viability,"[8]; at 5 µM, OCI-C5x cells, with rucaparib 10 µM, 100% = cells with rucaparib alone",6.32% (active)
same,viability,"[8]; at 5 µM, OCI-C5x cells, without rucaparib",47.8% (active)
same,viability,"[8]; at 5 µM, OCI-P5x cells, with rucaparib 20 µM, 100% = cells with rucaparib alone",26.6% (active)
same,viability,"[8]; at 5 µM, OCI-P5x cells, without rucaparib",17.1% (active)
